# Measured values reported in PubChem BioAssay (NCI).
# This is part of a sample that, as a whole, favours compounds with a hit. Of some 83,000 tested, about 20% had one in any assay.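 The endpoint reported here, percent growth, reads 100 for growth as untreated, 0 for no net growth and -100 for all cells dead.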 Unmarked numbers belong to inactive results. Active and inactive are the calls of the source. Rule for the calls: active = growth percent below 10; inactive = the rest.
# System: HL-60(TB) leukemia
# Test: NCI-60 one-dose screen, 48 h (100 = growth as untreated, 0 = no growth, -100 = all killed)
# Settings: 10 µM unless noted
row,Structure (SMILES),growth
1,CCCCCCNC(=O)Oc1ccc(/C(=C(/CC)Cc2ccccc2)c2ccc(OCCCN(C)C)cc2)cc1,64.2%
2,COc1cc2nc(-c3ccc(C(F)(F)F)cc3)cc(OCCCN3CCOCC3)c2cc1OC,32.5%
3,O=C1/C(=C/c2ccc(Cl)cc2)CN(C(=O)CCN2CCC(=NO)CC2)C/C1=C\c1ccc(Cl)cc1,-13% (active)
4,COc1cc2nc(Nc3cccc(NC(C)=O)c3)nc(N)c2cc1OC,102%
5,NC1=CC(=O)C(=O)c2cccnc21,106%
6,CC(N)C(=O)NNc1n[nH]c(=S)n1N (centres undefined),101%
7,C=C/C(C)=C/C[C@]1(C)[C@H](C)[C@@H](OC(=O)CCC)[C@H](O)[C@@]23C(=C[C@H](OC)C[C@@H]12)[C@@H](OC(=O)CCC)O[C@H]3OC(C)=O,-43.9% (active)
8,Cc1ccnc2nc(C(=O)OCC(=O)Nc3ccc(-c4ccccc4)cc3)nn12,72.8%
9,N#CC1c2ccccc2C=CN1C(=O)N(c1ccccc1)c1ccccc1 (centres undefined),-8.07% (active)
10,CN1CCN(CCCOc2ccc3ncnc(Nc4ccc(Oc5cccc(F)c5)c(Cl)c4)c3c2)CC1,-47.3% (active)
11,Fc1ccc2nc(-c3ccc(-c4noc(-c5ccc(Cl)cc5)n4)cc3)[nH]c2c1,88.7%
12,CCOC(=O)c1cc(/C(=N\O)c2cc(OC)c(OC)c(OC)c2)n2cc(C)cc(C)c12,9.42% (active)
13,COc1ccc2[nH]cc(-c3nc(-c4cn(C)c5ccncc45)cs3)c2c1,82.3%
14,CC(=O)c1ccc(C(C)(C)C)cc1,100%
